Data reported in paper PMC7862700, “An all-to-all approach to the identification of sequence-specific readers for epigenetic DNA modifications on cytosine”.

Columns and labels:
Experiment in all cases: DAPPL (digital affinity profiling via proximity ligation, sequencing); 10 mM Tris-HCl pH 7.5, 50 mM NaCl, 1 mM DTT, 4% glycerol, room temperature, 30 min; GST-TFs on glutathione beads, 16-mer random dsDNA library, 0.1% formaldehyde crosslink after washing; high values mean tight binding
Settings in all cases: protein: recombinant; tags: N-terminal GST; dsDNA, one strand shown
[1] = molecular target: T1, ERF (Homo sapiens, UniProt P50548 1-548)
T1 sequence: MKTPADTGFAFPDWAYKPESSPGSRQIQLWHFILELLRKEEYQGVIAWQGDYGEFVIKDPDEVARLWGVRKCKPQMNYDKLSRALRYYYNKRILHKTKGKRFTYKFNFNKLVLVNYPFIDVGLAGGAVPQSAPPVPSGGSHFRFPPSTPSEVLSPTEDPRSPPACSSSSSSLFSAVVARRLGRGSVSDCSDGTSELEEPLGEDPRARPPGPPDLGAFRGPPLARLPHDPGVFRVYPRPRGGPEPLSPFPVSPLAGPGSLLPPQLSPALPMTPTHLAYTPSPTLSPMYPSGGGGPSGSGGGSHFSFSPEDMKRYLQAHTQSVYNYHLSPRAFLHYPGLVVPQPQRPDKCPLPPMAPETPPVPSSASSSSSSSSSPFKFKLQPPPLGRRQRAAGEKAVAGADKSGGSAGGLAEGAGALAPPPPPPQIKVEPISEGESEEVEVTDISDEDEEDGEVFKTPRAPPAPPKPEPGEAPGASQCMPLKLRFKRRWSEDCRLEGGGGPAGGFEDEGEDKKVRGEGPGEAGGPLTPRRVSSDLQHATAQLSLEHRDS
Summary of the method: (§1)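 Each value of binding signal is a hexamer's read frequency for a factor divided by the same hexamer's frequency in the tag-only sample. Barcoded, bead-captured GST fusions of human transcription factors made in yeast were pooled with that sample and incubated with 200 nmole of a random double-stranded 16-mer DNA library in Tris/NaCl/DTT/glycerol buffer at room temperature for 30 min. Washing, 0.1% formaldehyde crosslinking, proximity ligation, PCR and Illumina NextSeq500 sequencing followed.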

[2] = molecular target: T2, ETV3L (Homo sapiens, UniProt Q6ZN32 1-361)
T2 sequence: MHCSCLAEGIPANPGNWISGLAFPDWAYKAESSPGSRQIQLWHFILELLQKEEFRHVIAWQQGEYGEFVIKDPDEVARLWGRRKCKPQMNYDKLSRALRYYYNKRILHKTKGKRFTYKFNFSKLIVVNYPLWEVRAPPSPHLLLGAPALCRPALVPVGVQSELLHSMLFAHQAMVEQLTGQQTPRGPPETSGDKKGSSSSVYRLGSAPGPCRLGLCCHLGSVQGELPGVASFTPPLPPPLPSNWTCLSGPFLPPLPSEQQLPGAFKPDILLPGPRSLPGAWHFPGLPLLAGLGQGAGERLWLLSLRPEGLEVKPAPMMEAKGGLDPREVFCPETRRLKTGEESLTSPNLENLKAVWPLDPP
Summary of the method: as §1

[3] = molecular target: T3, ETS2 (Homo sapiens, UniProt P15036 1-469)
T3 sequence: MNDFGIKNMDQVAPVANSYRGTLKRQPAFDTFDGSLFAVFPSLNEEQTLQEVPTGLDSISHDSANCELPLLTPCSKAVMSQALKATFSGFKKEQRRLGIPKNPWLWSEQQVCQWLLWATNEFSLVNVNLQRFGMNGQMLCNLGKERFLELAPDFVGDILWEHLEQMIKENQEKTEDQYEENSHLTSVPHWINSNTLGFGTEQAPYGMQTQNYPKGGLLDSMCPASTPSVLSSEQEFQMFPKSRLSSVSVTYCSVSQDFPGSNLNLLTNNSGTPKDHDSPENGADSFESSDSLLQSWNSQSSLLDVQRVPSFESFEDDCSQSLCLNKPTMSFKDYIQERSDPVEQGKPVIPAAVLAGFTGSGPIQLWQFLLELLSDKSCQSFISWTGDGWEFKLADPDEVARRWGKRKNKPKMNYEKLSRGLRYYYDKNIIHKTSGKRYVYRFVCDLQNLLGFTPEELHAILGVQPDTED
Summary of the method: as §1

[4] = molecular target: T4, SPDEF (Homo sapiens, UniProt O95238 1-335)
T4 sequence: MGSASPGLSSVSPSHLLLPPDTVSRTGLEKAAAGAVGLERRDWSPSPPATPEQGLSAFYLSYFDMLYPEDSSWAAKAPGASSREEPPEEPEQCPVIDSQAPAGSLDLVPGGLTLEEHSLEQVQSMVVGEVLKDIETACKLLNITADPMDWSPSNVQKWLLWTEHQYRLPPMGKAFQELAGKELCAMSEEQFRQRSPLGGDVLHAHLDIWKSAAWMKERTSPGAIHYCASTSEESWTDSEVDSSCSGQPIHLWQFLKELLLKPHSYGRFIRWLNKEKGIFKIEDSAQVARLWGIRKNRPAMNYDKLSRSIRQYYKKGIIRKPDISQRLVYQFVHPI
Summary of the method: as §1

[5] = molecular target: T5, ETV7 (Homo sapiens, UniProt Q9Y603 1-341)
T5 sequence: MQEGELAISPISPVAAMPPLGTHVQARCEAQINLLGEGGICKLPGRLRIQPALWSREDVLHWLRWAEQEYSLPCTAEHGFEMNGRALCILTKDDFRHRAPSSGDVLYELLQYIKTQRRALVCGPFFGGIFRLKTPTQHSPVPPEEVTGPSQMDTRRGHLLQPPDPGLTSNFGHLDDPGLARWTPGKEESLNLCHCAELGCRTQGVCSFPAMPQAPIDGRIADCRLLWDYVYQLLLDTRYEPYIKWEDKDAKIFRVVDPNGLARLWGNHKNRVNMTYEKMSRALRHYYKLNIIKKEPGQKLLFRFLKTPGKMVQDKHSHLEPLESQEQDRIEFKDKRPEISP
Summary of the method: as §1

[6] = molecular target: T6, ELF5 (Homo sapiens, UniProt Q9UKW6-2 1-255)
T6 sequence: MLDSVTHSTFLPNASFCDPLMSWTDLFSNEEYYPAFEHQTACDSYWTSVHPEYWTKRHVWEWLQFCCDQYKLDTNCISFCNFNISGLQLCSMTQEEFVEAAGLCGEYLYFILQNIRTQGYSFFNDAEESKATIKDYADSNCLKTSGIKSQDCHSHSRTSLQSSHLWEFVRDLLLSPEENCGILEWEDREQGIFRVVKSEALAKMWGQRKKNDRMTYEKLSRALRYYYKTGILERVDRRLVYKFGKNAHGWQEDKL
Summary of the method: as §1

[7] = molecular target: T7, ETV3 (Homo sapiens, UniProt P41162-2 1-143)
T7 sequence: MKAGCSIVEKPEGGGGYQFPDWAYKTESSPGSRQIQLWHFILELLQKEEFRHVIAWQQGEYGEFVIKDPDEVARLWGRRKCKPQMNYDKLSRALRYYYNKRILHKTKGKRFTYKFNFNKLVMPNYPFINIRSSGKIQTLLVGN
Summary of the method: as §1

[8] = molecular target: ETV6 (Homo sapiens, UniProt P41212 1-452)
Summary of the method: as §1

Sequence of ETV6 (P41212 whole entry): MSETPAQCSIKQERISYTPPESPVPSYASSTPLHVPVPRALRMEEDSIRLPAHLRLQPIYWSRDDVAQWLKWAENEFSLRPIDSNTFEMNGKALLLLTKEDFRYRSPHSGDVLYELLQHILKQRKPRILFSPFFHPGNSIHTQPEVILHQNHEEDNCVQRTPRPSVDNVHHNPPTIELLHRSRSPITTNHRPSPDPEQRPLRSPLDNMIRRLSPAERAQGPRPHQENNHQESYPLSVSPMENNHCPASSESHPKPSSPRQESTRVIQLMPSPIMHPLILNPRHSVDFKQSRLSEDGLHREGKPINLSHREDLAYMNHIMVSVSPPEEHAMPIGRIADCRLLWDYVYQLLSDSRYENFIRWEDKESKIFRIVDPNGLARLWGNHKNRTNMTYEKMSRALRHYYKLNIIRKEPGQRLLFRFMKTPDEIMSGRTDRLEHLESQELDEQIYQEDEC

Sequence	binding signal [1]	binding signal [2]	binding signal [3]	binding signal [4]	binding signal [5]	binding signal [6]	binding signal [7]	binding signal [8]
GACCTC	1.52 fold enrichment (6-mer frequency, TF over GST control)	1.51 fold enrichment (6-mer frequency, TF over GST control)	1.38 fold enrichment (6-mer frequency, TF over GST control)	1.29 fold enrichment (6-mer frequency, TF over GST control)	1.33 fold enrichment (6-mer frequency, TF over GST control)	1.32 fold enrichment (6-mer frequency, TF over GST control)	1.28 fold enrichment (6-mer frequency, TF over GST control)	1.42 fold enrichment (6-mer frequency, TF over GST control)
GTACAA	1.03 fold enrichment (6-mer frequency, TF over GST control)	1.09 fold enrichment (6-mer frequency, TF over GST control)	1.1 fold enrichment (6-mer frequency, TF over GST control)	1.06 fold enrichment (6-mer frequency, TF over GST control)	1.12 fold enrichment (6-mer frequency, TF over GST control)	1.03 fold enrichment (6-mer frequency, TF over GST control)	1.11 fold enrichment (6-mer frequency, TF over GST control)	1.15 fold enrichment (6-mer frequency, TF over GST control)
GCATCC	1.43 fold enrichment (6-mer frequency, TF over GST control)	1.56 fold enrichment (6-mer frequency, TF over GST control)	1.61 fold enrichment (6-mer frequency, TF over GST control)	2.71 fold enrichment (6-mer frequency, TF over GST control)	1.43 fold enrichment (6-mer frequency, TF over GST control)	1.64 fold enrichment (6-mer frequency, TF over GST control)	1.62 fold enrichment (6-mer frequency, TF over GST control)	1.57 fold enrichment (6-mer frequency, TF over GST control)
TTGCTA	1.37 fold enrichment (6-mer frequency, TF over GST control)	1.35 fold enrichment (6-mer frequency, TF over GST control)	1.33 fold enrichment (6-mer frequency, TF over GST control)	1.31 fold enrichment (6-mer frequency, TF over GST control)	1.37 fold enrichment (6-mer frequency, TF over GST control)	1.21 fold enrichment (6-mer frequency, TF over GST control)	1.28 fold enrichment (6-mer frequency, TF over GST control)	1.23 fold enrichment (6-mer frequency, TF over GST control)
CTGCAG	1.07 fold enrichment (6-mer frequency, TF over GST control)	1.18 fold enrichment (6-mer frequency, TF over GST control)	1.18 fold enrichment (6-mer frequency, TF over GST control)	1.1 fold enrichment (6-mer frequency, TF over GST control)	1.13 fold enrichment (6-mer frequency, TF over GST control)	1.09 fold enrichment (6-mer frequency, TF over GST control)	1.07 fold enrichment (6-mer frequency, TF over GST control)	1.11 fold enrichment (6-mer frequency, TF over GST control)
TGCATG	1.06 fold enrichment (6-mer frequency, TF over GST control)	1.27 fold enrichment (6-mer frequency, TF over GST control)	1.06 fold enrichment (6-mer frequency, TF over GST control)	1.06 fold enrichment (6-mer frequency, TF over GST control)	1.06 fold enrichment (6-mer frequency, TF over GST control)	1.01 fold enrichment (6-mer frequency, TF over GST control)	1.1 fold enrichment (6-mer frequency, TF over GST control)	1.08 fold enrichment (6-mer frequency, TF over GST control)
GCACTC	1.39 fold enrichment (6-mer frequency, TF over GST control)	1.33 fold enrichment (6-mer frequency, TF over GST control)	1.23 fold enrichment (6-mer frequency, TF over GST control)	1.22 fold enrichment (6-mer frequency, TF over GST control)	1.28 fold enrichment (6-mer frequency, TF over GST control)	1.27 fold enrichment (6-mer frequency, TF over GST control)	1.28 fold enrichment (6-mer frequency, TF over GST control)	1.34 fold enrichment (6-mer frequency, TF over GST control)
GTTGCA	1.13 fold enrichment (6-mer frequency, TF over GST control)	1.19 fold enrichment (6-mer frequency, TF over GST control)	1.17 fold enrichment (6-mer frequency, TF over GST control)	1.17 fold enrichment (6-mer frequency, TF over GST control)	1.15 fold enrichment (6-mer frequency, TF over GST control)	1.1 fold enrichment (6-mer frequency, TF over GST control)	1.14 fold enrichment (6-mer frequency, TF over GST control)	1.11 fold enrichment (6-mer frequency, TF over GST control)
